Composite z-score and z-score data for four compounds are collected here from PubChem BioAssay.

In test [1] the test system is Wnt5a (protein binding on small-molecule microarray). The experiment in a line: Wnt5a binders on small-molecule microarray, primary screen, biophysical, 635/667 nm fluorescence (AID 1142).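 Also: fluorescence read at 667 nm with signal to noise per printed feature.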 Particulars: 635 nm fluorescence, higher = more signal.
Test [2] in a line: cell viability in Huh7 cells, primary screen, cytotoxicity control for HCV replication inhibitor project, CellTiter-Glo luminescence, basal, 48 h (AID 1143).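 Also: Huh7 hepatoma cells carrying a hepatitis C replication reporter with no stimulus; test concentration not given here.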 Particulars: Huh7 HCV replicon, higher = more signal, called active from +8 up or from −8 down.
A short description of test [3]: P. aeruginosa biofilm formation inhibitors, primary screen, PAO1 strain, BacTiter-Glo luminescence, LB-PBS (AID 1144). Particulars: 12 h, higher = more signal.
Test [4] is described as follows: CREB reporter modulators without forskolin, primary screen, cell-based, PC12, CRE-LacZ reporter, unstimulated (AID 1145). Particulars: no forskolin, luminescence, 4.5 h, higher = more signal, called active from +8 up or from −8 down.
Test [5] in a line: CREB reporter modulators under forskolin, primary screen, cell-based, PC12, CRE-LacZ reporter, forskolin-stimulated (AID 1146).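 Also: PC12 cells with 6xCRE LacZ reporter stimulated by forskolin 10 µM; beta-galactosidase reporter signal reflecting CREB driven transcription.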 Particulars: luminescence, 4.5 h, higher = more signal, called active from +8 up or from −8 down.
Test [6] concerns the target Streptavidin (Streptomyces avidinii) (UniProt P22629). The experiment in a line: streptavidin binders on small-molecule microarray, primary screen, artefact control for SMM compound annotation, biophysical, 635/667 nm fluorescence (AID 1147).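 Also: signal reflects streptavidin binding to arrayed compounds as a control protein.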 Particulars: streptavidin binding, higher = more signal.
A short description of test [7]: small-molecule binders of probe aInhba, primary screen, biochemical, small-molecule microarray, 635/667 nm fluorescence (AID 1148).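 Also: score merges 667nm spot fluorescence with signal-to-noise for antibody binding to printed compounds.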 Particulars: higher = more signal.
In test [8] the target is Torsin-1A (Homo sapiens) (UniProt O14656). The experiment in a line: torsin A binders from cell lysate, primary screen, small-molecule microarray, wild-type, 635/667 nm (AID 1149). Particulars: COS7 hTOR1A-WT lysate, 635 nm fluorescence, higher = more signal.
Sequence of Torsin-1A (Homo sapiens) (O14656 whole entry, looked up): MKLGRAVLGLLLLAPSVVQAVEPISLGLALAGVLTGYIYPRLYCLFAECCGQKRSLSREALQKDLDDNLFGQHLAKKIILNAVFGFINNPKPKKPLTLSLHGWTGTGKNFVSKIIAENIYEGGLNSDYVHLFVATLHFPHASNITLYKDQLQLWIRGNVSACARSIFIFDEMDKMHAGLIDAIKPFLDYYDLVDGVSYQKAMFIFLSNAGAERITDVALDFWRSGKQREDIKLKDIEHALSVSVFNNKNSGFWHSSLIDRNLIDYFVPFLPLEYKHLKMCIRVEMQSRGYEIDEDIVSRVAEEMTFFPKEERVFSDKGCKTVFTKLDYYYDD
Test [9] shares this target. The experiment in a line: small-molecule binders of mutant TOR1A in lysate, primary screen, cell lysate, small-molecule microarray, COS7 lysate, 635/667 nm fluorescence (AID 1150).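 Also: score pools 667 nm emission and signal to noise measuring lysate protein binding.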 Particulars: COS7 hTOR1A mutant lysate, 635 nm fluorescence, higher = more signal.
Test [10] concerns Sonic hedgehog protein (Shh). As to the kind of experiment: small-molecule binders of Shh protein, primary screen, biochemical, small-molecule microarray, 635/667 nm fluorescence (AID 1151).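 Also: Shh protein binding to compounds spotted on small-molecule microarray slides; score combines spot fluorescence intensity with signal-to-noise across triplicate slides.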 Particulars: small-molecule microarray binding, 635 nm fluorescence; higher = more signal.
A short description of test [11]: E. coli DRC41 culture turbidity changes, primary screen, E. coli filamentation inducer project, strain DRC41, OD650, 48 h (AID 1152).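 Also: E. coli MC1000 strain DRC41 lacking acrAB efflux pump and sulA.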 Particulars: E. coli DRC41 (acrAB sulA), higher = more signal, called active from +8 up or from −8 down.
A short description of test [12]: small-molecule binders of probe aLefty1, primary screen, biochemical, small-molecule microarray, 635/667 nm fluorescence (AID 1153).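 Also: score merges spot fluorescence with signal-to-noise ratio from the scanned slide images.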 Particulars: higher = more signal.
Test [13] can be described thus: PSAC antagonists in infected red cells, primary screen, cell-based, P. falciparum Indochina, OD700, 1 h (AID 1154). Particulars: P. falciparum Indochina infected RBC osmotic lysis, higher = more signal, called active from +8 up or from −8 down.
The nature of test [14]: PSAC antagonists in infected red cells, primary screen, cell-based, P. falciparum Indochina, OD700, 2 h (AID 1155).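 Also: lysis reports solute entry through the parasite surface anion channel PSAC; channel blockers reduce lysis of infected cells.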 Particulars: P. falciparum Indochina infected erythrocytes, osmotic lysis OD700; higher = more signal, called active from +8 up or from −8 down.
Test [15] can be described thus: osmotic lysis modulators in infected erythrocytes, primary screen, PSAC antagonist project, cell-based, P. falciparum Indochina, OD700, 3 h (AID 1156). Particulars: higher = more signal, called active from +8 up or from −8 down.
Test [16] is described as follows: PSAC antagonists in infected red cells, primary screen, cell-based, P. falciparum Indochina, OD700, 18 h (AID 1157). Particulars: P. falciparum Indochina infected erythrocytes, osmotic lysis OD700, 18 h; higher = more signal, called active from +8 up or from −8 down.
Test [17] is described as follows: modulators of S6 phosphorylation in cells, primary screen, cell-based, A549, cytoblot, luminescence, serum-stimulated (AID 1158).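 Also: serum-stimulated A549 lung adenocarcinoma cells; signal is phosphorylated S6 detected by cytoblot immunostaining with HRP secondary.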 Particulars: A549 phospho-S6 cytoblot, 5 h, higher = more signal.
In test [18] the target is NADPH oxidase 2 (Homo sapiens) (UniProt P04839). As to the kind of experiment: NOX2-dependent H2O2 signal modulators, primary screen, NOX inhibitor project, cell-based, HEK293-NOX2, PMA-stimulated, Amplex Red fluorescence (AID 1159). Also: test concentration not given here. Particulars: 45 min, higher = more signal, called active from +8 up or from −8 down.
Sequence of NADPH oxidase 2 (Homo sapiens) (P04839 whole entry, looked up): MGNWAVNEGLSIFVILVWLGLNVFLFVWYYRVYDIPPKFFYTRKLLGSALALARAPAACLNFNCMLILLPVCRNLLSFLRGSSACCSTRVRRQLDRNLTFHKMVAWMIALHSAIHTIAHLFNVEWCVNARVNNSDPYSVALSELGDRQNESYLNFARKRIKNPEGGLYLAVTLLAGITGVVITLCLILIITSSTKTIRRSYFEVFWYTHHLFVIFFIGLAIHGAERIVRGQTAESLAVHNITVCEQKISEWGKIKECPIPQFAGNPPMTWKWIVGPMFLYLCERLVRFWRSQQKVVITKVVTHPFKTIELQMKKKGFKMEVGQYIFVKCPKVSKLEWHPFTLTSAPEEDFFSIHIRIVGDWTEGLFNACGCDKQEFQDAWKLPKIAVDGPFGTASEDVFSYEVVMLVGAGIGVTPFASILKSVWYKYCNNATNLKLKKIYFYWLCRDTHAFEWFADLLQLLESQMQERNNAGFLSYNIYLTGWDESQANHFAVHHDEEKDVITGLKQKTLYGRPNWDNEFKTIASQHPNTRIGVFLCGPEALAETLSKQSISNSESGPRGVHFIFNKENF
The target of test [19] is NADPH oxidase 4 (Homo sapiens) (UniProt Q9NPH5). The experiment in a line: NOX4-dependent H2O2 signal modulators, primary screen, NOX inhibitor project, cell-based, HEK293-NOX4, tetracycline-induced, Amplex Red fluorescence (AID 1160). Particulars: 45 min, higher = more signal, called active from +8 up or from −8 down.
Sequence of NADPH oxidase 4 (Homo sapiens) (Q9NPH5 whole entry, looked up): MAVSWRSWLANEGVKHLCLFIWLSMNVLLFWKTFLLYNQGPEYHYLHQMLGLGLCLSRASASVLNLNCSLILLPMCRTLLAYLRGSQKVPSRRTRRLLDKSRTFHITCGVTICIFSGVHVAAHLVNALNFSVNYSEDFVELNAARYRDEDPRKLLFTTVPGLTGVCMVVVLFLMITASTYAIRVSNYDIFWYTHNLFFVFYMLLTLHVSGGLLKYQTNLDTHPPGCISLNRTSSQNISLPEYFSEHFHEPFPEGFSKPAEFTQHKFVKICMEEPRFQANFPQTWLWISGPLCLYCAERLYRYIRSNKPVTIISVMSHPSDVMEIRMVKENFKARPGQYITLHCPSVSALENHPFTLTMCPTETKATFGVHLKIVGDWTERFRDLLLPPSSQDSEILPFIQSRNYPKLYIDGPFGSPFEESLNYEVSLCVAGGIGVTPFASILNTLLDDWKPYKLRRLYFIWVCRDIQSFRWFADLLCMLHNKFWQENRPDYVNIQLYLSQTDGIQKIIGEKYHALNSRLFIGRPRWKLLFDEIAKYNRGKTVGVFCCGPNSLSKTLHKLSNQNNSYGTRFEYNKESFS
In test [20] the target is NADPH oxidase 5 (Homo sapiens) (UniProt Q96PH1). The experiment in a line: NOX5-dependent H2O2 signal modulators, primary screen, NOX inhibitor project, cell-based, HEK293-NOX5, Amplex Red fluorescence (AID 1161). Particulars: HEK293-NOX5, ionomycin, 45 min, higher = more signal.
Sequence of NADPH oxidase 5 (Homo sapiens) (Q96PH1 whole entry, looked up): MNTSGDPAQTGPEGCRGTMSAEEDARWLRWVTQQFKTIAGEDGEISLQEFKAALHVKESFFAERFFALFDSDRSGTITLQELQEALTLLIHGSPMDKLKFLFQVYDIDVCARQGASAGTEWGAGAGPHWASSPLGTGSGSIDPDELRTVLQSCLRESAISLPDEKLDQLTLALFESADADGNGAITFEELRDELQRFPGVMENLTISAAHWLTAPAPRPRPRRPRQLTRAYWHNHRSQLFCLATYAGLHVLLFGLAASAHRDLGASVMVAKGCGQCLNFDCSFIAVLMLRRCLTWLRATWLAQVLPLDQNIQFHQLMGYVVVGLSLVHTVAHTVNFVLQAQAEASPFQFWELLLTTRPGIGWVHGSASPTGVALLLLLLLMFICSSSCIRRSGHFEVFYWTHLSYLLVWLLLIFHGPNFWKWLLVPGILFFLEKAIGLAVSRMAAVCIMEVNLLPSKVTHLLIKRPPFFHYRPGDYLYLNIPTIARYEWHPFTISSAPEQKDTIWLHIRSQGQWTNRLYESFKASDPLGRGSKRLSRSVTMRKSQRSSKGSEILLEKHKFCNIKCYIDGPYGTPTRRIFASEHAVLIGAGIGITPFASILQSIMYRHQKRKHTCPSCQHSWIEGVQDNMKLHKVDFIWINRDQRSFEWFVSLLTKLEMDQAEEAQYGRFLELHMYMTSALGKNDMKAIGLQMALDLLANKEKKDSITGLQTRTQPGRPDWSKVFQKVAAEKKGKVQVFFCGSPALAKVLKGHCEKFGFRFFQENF

Calls of active or inactive are those of the source. Unless noted, no rule for the calls is given here.

Sequence of Streptavidin (Streptomyces avidinii) (P22629 whole entry, looked up): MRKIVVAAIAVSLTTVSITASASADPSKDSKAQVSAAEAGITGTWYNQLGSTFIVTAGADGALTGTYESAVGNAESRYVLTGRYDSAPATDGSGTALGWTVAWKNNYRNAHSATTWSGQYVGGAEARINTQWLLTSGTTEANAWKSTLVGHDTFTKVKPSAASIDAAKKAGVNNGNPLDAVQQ

For `O=C1O[C@H](c2ccccc2)[C@H](c2ccccc2)N2[C@H]1[C@@H](C(=O)N1CCCCCCC1)[C@]1(C(=O)Nc3ccc(C#CCCO)cc31)[C@H]2c1ccc(O)cc1`, the composite z-score in test [1] was found to be 2.43; in test [6] it was 3.86; in test [7] it was 1.84; in [8] it was 3.62; in test [9] it was 3.34; in test [10] it was 2.36. The same compound registered a composite z-score in [12] of 3.06. Further, the z-score in test [2] is -1.76 (inactive); in [3], -0.575 (inactive); in test [4], -0.438 (inactive); in test [5], -1.23 (inactive); in [11] it was 1.48 (inactive); in [13] it was 1.01 (inactive). The z-score in [14] is -0.0898 (inactive); in [15], 0.0261 (inactive); in test [16] it was 0.295 (inactive); in test [17], 0.0374; in [18], 1.28 (inactive); in test [19] it was 0.892 (inactive). The z-score in [20] worked out at 1.38.
For `CCOC(=O)C[C@H]1[C@H](OC(=O)c2cc3ccccc3oc2=O)[C@@H](NC(=O)Cc2ccc(OC)cc2)c2cc(OCCCO)ccc2N1C(=O)Cc1ccc(OC)cc1`, the composite z-score in test [1] was 0.0746; in test [6] it was 0.55; in [7], -0.185; in test [8], 0.332; in [9] it was 0.839; in [10] it was 1.27. Also, the composite z-score in test [12] came to 1.28. Also, the z-score in test [2] is -1.5 (inactive); in test [3] it was -0.783 (inactive); in test [4], -0.0558 (inactive); in test [5], -1.59 (inactive); in test [11] it was 0.983 (inactive); in test [13] it was 6.34 (inactive). Also, the z-score in test [14] is -1.26 (inactive); in test [15], -0.456 (inactive); in test [16], -2.42 (inactive); in test [17], 1.32; in test [18], 1.38 (inactive); in test [19] it was 1.52 (inactive). Also, the z-score in test [20] stood at 0.991.
For the compound `CCCC[C@@H](O)C1=C(C)Cn2c(=O)n(-c3ccccc3)c(=O)n2[C@H]1CO`, the composite z-score was 0.0027 in [1]; -0.463 in test [6]; -0.251 in test [7]; 0.0705 in test [8]; 0.141 in [9]; 0.317 in test [10]. Besides, in test [12], the composite z-score is -0.414. The z-score in test [2] is -1.07 (inactive); in test [3] it was -0.275 (inactive); in [4], 1.77 (inactive); in test [5] it was -0.844 (inactive); in test [11] it was 3.02 (inactive); in test [13], -0.262 (inactive). The z-score in test [14] was -0.957 (inactive); in test [15], -0.0398 (inactive); in [16], -2.37 (inactive); in test [17], 0.916; in test [18], -0.943 (inactive); in [19], 0.216 (inactive). Also, the z-score in [20] worked out at 0.616.
For `Cc1ccc(S[C@]2(C(=O)NCCN3CCOCC3)CC(=O)N(C(C)C)[C@@H]2c2ccc(CO)cc2I)cc1`, the composite z-score in test [1] was -0.141; in test [6] it was -0.676; in [7] it was 0.0228; in test [8] it was -0.533; in [9], -0.26; in test [10], -0.0348. In [12], this compound came in with a composite z-score of 0.11. Further, the z-score in test [2] was -2.88 (inactive); in [3] it was -0.121 (inactive); in [4] it was -0.116 (inactive); in test [5], -0.395 (inactive); in [11], 3.66 (inactive); in [13] it was 7.56 (inactive). For the same compound, the z-score in test [14] was 0.308 (inactive); in test [15], 0.651 (inactive); in [16], -0.511 (inactive); in [17], 1.86; in [18], -0.491 (inactive); in test [19], -1.24 (inactive). Moreover, the z-score in test [20] amounted to 1.07.
